This excerpt belongs to a sample that is enriched for hits.
KDM5B inhibitor – blocks human KDM5B histone demethylase activity. AID 1347165. KDM5B demethylase, FDH-coupled NADH fluorescence (FDH is formaldehyde dehydrogenase). Q9UGL1. Potency, µM (top dose mostly 57.7 µM), usual class: inhibitors. hit rate 2.6% among 220,000; active = well fitted inhibition curve with a large enough effect; note: 0% is about no effect; nearly all actives have a fitted effect of over 70% in size
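qHTS format, multiple compound concentrations. Buffer 50 mM HEPES pH 7.5/0.01% Tween-20; 200 nM KDM5BΔAP final; 10 min compound preincubation; substrate-mix levels 12.5 µM peptide, 25 µM α-KG, 0.25 mM NAD⁺; 30 min RT; ΔRFU.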
The depositor's hits bear a star; i = inactive. Potency is the fitted concentration of half-maximal effect.

SMILES | KDM5B inhibitor
COc1ccc(/C=C/C(=O)c2ccc3ccccc3c2OC(F)F)cc1 | i
Cn1cccc1CN1CCC2(CC1)CC(=O)c1ccccc1O2 | 25µM*
CCCC(C)(NC(=O)OCc1ccccc1)C(=O)O (stereo unspecified) | i
CC(C)n1c(CNC(=O)C[C@H]2NC(=O)c3ccccc3NC2=O)nc2ccccc21 | 28µM*
Cc1ccc2nc(CN3CCCC(CO)(CC4CC4)C3)cn2c1 (stereo unspecified) | 22µM*
CC1(CCCCN2CCOCC2)COc2ccc(C(=O)Nc3ccc(Cl)cc3)cc2N1 (stereo unspecified) | 25µM*
Cc1ccccc1Nc1nnc(-c2ccc(C)c(S(=O)(=O)NCCO)c2)c2ccccc12 | i
Cn1nccc1C(=O)N1CCCC(c2nnnn2C)C1 (stereo unspecified) | i
O=C(O)CNS(=O)(=O)c1ccc2c(c1)CCC2 | i
CCN1CCC(NC(=O)C23CC4CC(CC(C4)C2)C3)CC1 | i
CC(Sc1ncnc2nc[nH]c12)C(=O)Nc1ccccc1Cl (stereo unspecified) | i
CCCCS(=O)(=O)N[C@@H]1CN(C2CCOCC2)C[C@H]1CN(C)C | i
CCCn1c(=O)c2c(nc(-n3nc(C)c(C)c3C)n2CC)n(C)c1=O | i
COc1ccc(-c2cc3c(cn2)CN(CCc2ccccc2)CCN3)cc1OC | 35µM*
Cc1scc(C(=O)NCc2cccnc2)c1C | i
O=C(CC1CCCC1)N1CC[C@@]2(O)CCN(Cc3ccccn3)C[C@H]2C1 | 25µM*
N#Cc1ccc(-c2c(-c3ccccc3)ncn2CCNc2cccnc2)cc1 | 28µM*
O=C(C(Sc1nnc(-c2ccncc2)n1-c1ccc(Cl)cc1)c1ccccc1)N1CCCC1 (stereo unspecified) | i
COc1ccccc1C(=O)N1CCC2(CC1)CN(c1ncccn1)CC2CO (stereo unspecified) | 25µM*
O=C(COc1ccccc1)NCCc1csc(-c2cccnc2)n1 | i
O=C(Nc1ccc(Br)cc1)N1CCN(c2nc3ccccc3n2Cc2ccccc2)CC1 | i
O=C(C[C@H]1NC(=O)c2ccccc2NC1=O)Nc1ccc(C(F)(F)F)cc1 | i
CCOC(=O)c1c(C)[nH]c(C(=O)CSc2nncn2C)c1C | i
Cc1ccc2oc(-c3ccc(NC(=O)c4cc([N+](=O)[O-])ccc4N4CCOCC4)cc3)nc2c1 | i
COc1ccc(-c2cc(C[C@H]3CNCC[C@H]3CC(=O)NCCN3CCOCC3)no2)cc1 | i
SMILES | KDM5B inhibitor
O=C(NCc1ccco1)c1cc2c(s1)CCN(C(=O)c1ccc(Cl)cc1)C2 | i
CC(=O)NCCC(=O)N1Cc2ccccc2CC2(CCCN2CC2CCCCC2)C1 (stereo unspecified) | i
O=c1c2cc(Br)ccc2ncn1Cc1ncc(-c2ccccc2)o1 | i
N#Cc1ccc(CS(=O)(=O)Cc2ccccc2C(F)(F)F)cc1 | i
COc1ccccc1CC(=O)N1CCCc2ncc(C(=O)NCc3cccc(F)c3)cc21 | i
CC(=O)N1CCN(C(=O)Cn2ccc3cc(Cl)ccc32)CC1 | i
CN(C)C[C@@H]1CN(Cc2ccncc2)C[C@H]1N | 18µM*
Cc1ccc(-c2nc(C(=O)N3CCN(c4cccc(C)c4C)CC3)no2)cc1 | i
CCn1c(-n2nc(C)cc2C)nc2c1c(=O)n(CC(=O)C(C)(C)C)c(=O)n2C | i
CN(C(=O)c1cccc(Cl)c1)C1CCCCC1 | i
COc1ccccc1Oc1c(C)oc2cc(OCC(=O)Nc3ccccc3F)ccc2c1=O | i
CCc1ccc(Nc2nc(CSc3ccc(Cl)cc3)nc3sc4c(c23)CCC4)cc1 | i
Cc1ccc(C(=O)NC2CCN(c3cc(C(F)(F)F)ncn3)CC2)cc1 | i
COc1ccc(C(=O)NC2CCCN(CCc3ccccc3)C2)c(OC)n1 (stereo unspecified) | i
CC(C)NC(=O)N1CCCC(Cn2c(C3CC3)nc3cccnc32)C1 (stereo unspecified) | i
Cn1nc(C(=O)N2CC[C@@](C)(O)[C@@H](O)C2)cc1-c1cccs1 | i
C=CCOC(=O)C1=C(C)N=C2SC=C(CC(=O)N3CCCC3)N2C1c1cc(OC)cc(OC)c1 (stereo unspecified) | i
CCCS(=O)(=O)N1CCCC1C(=O)NC1CCCCC1 (stereo unspecified) | i
O=C(NCCNc1ncccn1)NCc1ccccc1 | i
CCCCOc1ccc(NC(=O)C(C)Oc2ccccc2F)c2cccnc12 (stereo unspecified) | i
COc1cc(NC(=O)Cn2c(Nc3ccc(F)c(C)c3)nc(C)cc2=O)cc(OC)c1OC | i
Cc1cc(C)n2c(Nc3ccc(C(C)C)cc3)c(-c3ccsc3)nc2n1 | i
COCCOc1ccnc(-c2noc([C@@H]3CCCN3C3CCN(C(C)=O)CC3)n2)c1 | i
O=C(c1cc2n(n1)CC(c1ccc(Cl)cc1)OC2)N1CCCCC1 (stereo unspecified) | i
COc1cc(-c2nc(-c3c(C)noc3C)cc3c2cc(C)n3C)ccn1 | i

Screening data (PubChem)
